# Values joined by “and” are separate entries in the source; they are usually repeats but may differ in a detail not shown here. Identical values can stand only once. Unmarked numbers belong to inactive results. Entries that show only a call come without a potency. Active and inactive are the calls of the source. Unless noted, the call rests on the fitted dose curve; in most records, active means well fitted curve in the direction sought with a large enough effect; inconclusive means small, poorly fitted or top-dose-only effect, or another doubt; inactive means no such curve, though single readings can be large; an effect the other way counts as inactive or inconclusive.
# What was measured:
# [1] = qHTS for Inhibitors of ATXN expression: Validation (AID 588378); further: potency means the concentration at half of the fitted maximal effect; nearly all actives have a fitted effect of over 75% in size
# Summary of the method: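 Luminescence from an ATXN2-FFLuc reporter in HEK293 cells served as read-out after 24 h compound treatment at 37 degrees C; CellTiter-Fluor fluorescence was recorded first to assess viability.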
# [2] = target: Ubiquitin carboxyl-terminal hydrolase 1 (Homo sapiens) (UniProt O94782); assay: Inhibitors of USP1/UAF1: Pilot qHTS (AID 504865); further: nearly all actives have a fitted effect of over 35% in size; further: potency means the concentration at half of the fitted maximal effect
# Summary of the method: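 USP1/UAF1 complex (1nM) preincubated with compound 15 min at room temperature, then Ub-Rho substrate (150nM final) added. Fluorescence read kinetically at 480/540 nm, 6 reads every 60 seconds. Buffer: 50mM HEPES pH 7.8, 0.5mM EDTA, 0.1 mg/ml BSA, 1mM TCEP, 0.01% Tween-20.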
# [3] = target: Estrogen receptor (Homo sapiens) (UniProt P03372); assay: qHTS assay for small molecule antagonists of estrogen receptor alpha signaling (AID 588513; active means well fitted curve in the direction sought with a large enough effect in the signal ratio, with a control signal flat, not every such curve was filed as active; inconclusive means small, poorly fitted or top-dose-only effect, or effect the other way, or a change in a side signal; inactive means no such curve, though single readings can be large or run the other way; the % refers to the signal ratio; further: potency means the concentration at half of the fitted maximal effect)
# Summary of the method: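 ER-alpha-UAS-bla GripTite HEK 293 cells in medium with 2% charcoal/dextran-treated FBS were preincubated 4 h at 37 C, dosed with compound (1:2 titration), stimulated with 0.5nM 17-beta-estradiol for 18 h, then read by CCF4 beta-lactamase fluorescence.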
# [4] = target: Bile acid receptor (Homo sapiens) (UniProt Q96RI1); assay: qHTS assay for small molecule antagonists of farnesoid X receptor signaling (AID 588526; calls by dose curve; further: potency means the concentration at half of the fitted maximal effect)
# Summary of the method: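 Concentration-response titrations were fitted to the Hill equation for half-maximal inhibition and maximal response, with data normalised to 50 uM chenodeoxycholic acid and DMSO control wells. Cells: FXR-UAS-bla HEK293T, dialyzed FBS.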
# [5] = target: Peroxisome proliferator-activated receptor delta (Homo sapiens) (UniProt Q03181); assay: qHTS assay for small molecule agonists of peroxisome proliferator-activated receptor delta signaling (AID 588534; calls by dose curve)
# Summary of the method: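 Titration series tested in agonist mode on beta-lactamase reporter cells; 18 hrs at 37 C after a 5 hr pre-incubation. Readout: CCF4 fluorescence, 2 hrs RT. Hill equation gives EC50 and maximal response.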
# [6] = target: DNA dC->dU-editing enzyme APOBEC-3G (Homo sapiens) (UniProt Q9HC16); assay: qHTS for inhibitors of Vif-A3G interactions: Validation (AID 588379)
# Summary of the method: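 Yellow fluorescence (Ex 488, Em 500-530) of Vif-coexpressing HeLa A3G-eYFP cells, scanned by Acumen cytometer, reports blocked A3G degradation. Cells plated at 700/well overnight at 37 deg C before compound addition, then a further overnight compound incubation at 37 deg C.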
# [7] = target: Glucocorticoid receptor (Homo sapiens) (UniProt P04150); assay: qHTS assay for small molecule agonists of glucocorticoid receptor signaling (AID 588532; active means well fitted curve in the direction sought with a large enough effect in the signal ratio, with a control signal flat; inconclusive means small, poorly fitted or top-dose-only effect, or a change in a side signal; inactive means no such curve, though single readings can be large or run the other way; the % refers to the signal ratio); conditions: HeLa MMTV-bla, beta-lactamase ratio, agonist, 18 h; hits give high values; percent of dexamethasone control, DMSO zero
# Summary of the method: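 Stimulation of a glucocorticoid response element-driven beta-lactamase gene was measured in HeLa cells. Responses were scaled between DMSO basal and 0.1 uM dexamethasone, then fitted for half-maximal stimulation.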
# [8] = target: Glucocorticoid receptor (Homo sapiens) (UniProt P04150); assay: qHTS assay for small molecule antagonists of glucocorticoid receptor signaling (AID 588533; active means well fitted inhibition curve with a large enough effect in the signal ratio, with a control signal flat, not every such curve was filed as active; inconclusive means small, poorly fitted or top-dose-only effect, or effect the other way, or a change in a side signal; the % refers to the signal ratio;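 further: cells stimulated with 2 nM dexamethasone as agonist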; further: potency means the concentration at half of the fitted maximal effect)
# Summary of the method: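 Antagonist-mode qHTS: compound titrations added to GRE-bla HeLa cells, then dexamethasone 2 nM final; 18 h, 37 C. CCF4 FRET fluorescence normalized to dexamethasone and DMSO; IC50 from Hill fit.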
# Sequence of Estrogen receptor (Homo sapiens) (P03372 whole entry, looked up): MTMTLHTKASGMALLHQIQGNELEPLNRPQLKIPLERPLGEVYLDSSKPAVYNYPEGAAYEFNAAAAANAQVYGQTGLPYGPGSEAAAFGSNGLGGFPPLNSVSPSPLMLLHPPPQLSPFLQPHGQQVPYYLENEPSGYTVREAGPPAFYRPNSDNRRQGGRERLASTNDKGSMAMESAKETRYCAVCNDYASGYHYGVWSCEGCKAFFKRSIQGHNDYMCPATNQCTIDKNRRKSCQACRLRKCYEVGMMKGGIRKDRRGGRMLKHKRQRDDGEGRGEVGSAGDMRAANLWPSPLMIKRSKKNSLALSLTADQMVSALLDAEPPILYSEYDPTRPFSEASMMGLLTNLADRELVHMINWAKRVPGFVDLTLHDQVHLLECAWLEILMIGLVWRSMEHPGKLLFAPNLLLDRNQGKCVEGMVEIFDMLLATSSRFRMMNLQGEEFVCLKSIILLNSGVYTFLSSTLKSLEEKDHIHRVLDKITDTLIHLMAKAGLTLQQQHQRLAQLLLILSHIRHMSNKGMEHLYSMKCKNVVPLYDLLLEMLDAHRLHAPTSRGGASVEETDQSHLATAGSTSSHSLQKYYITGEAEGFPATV
# Sequence of Glucocorticoid receptor (Homo sapiens) (P04150 whole entry, looked up): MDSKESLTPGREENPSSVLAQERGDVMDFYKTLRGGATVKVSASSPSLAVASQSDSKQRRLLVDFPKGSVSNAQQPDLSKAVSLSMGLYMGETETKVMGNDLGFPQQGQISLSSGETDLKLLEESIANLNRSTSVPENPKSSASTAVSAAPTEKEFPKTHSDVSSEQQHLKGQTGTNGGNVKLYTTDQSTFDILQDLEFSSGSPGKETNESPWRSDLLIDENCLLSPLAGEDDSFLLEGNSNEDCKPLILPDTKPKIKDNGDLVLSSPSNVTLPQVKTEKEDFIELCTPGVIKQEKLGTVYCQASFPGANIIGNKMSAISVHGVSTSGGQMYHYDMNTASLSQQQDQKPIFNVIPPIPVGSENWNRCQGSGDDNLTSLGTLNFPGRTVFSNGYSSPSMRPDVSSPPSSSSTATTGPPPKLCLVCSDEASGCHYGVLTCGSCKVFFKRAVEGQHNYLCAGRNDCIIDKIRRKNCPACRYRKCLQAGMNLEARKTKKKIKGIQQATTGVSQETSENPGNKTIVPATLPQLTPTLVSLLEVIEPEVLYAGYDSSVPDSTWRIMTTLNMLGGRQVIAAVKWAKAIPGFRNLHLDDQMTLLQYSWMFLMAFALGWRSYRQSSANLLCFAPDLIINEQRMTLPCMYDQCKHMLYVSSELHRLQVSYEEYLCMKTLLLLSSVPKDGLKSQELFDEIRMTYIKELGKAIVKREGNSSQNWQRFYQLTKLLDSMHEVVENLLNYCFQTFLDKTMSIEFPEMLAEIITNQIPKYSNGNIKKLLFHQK
# Sequence of Ubiquitin carboxyl-terminal hydrolase 1 (Homo sapiens) (O94782 whole entry, looked up): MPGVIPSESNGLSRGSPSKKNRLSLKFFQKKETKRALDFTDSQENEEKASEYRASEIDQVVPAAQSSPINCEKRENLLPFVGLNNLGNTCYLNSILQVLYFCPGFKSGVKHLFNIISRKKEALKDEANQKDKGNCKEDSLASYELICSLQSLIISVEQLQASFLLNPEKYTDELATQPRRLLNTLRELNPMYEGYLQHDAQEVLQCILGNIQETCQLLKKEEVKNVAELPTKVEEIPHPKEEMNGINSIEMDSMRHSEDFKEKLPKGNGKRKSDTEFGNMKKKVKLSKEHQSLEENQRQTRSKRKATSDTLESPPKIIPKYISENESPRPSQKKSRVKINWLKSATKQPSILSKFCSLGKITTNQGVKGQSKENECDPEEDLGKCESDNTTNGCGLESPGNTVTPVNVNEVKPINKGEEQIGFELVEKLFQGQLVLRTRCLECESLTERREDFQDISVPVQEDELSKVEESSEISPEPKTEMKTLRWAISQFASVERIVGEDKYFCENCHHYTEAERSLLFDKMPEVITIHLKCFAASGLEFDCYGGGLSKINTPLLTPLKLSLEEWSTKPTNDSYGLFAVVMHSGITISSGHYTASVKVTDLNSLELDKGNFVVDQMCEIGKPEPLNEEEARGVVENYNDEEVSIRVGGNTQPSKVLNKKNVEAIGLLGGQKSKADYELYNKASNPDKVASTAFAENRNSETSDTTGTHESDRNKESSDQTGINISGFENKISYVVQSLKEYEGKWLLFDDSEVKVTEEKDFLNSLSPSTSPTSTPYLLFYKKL
# Sequence of Peroxisome proliferator-activated receptor delta (Homo sapiens) (Q03181 whole entry, looked up): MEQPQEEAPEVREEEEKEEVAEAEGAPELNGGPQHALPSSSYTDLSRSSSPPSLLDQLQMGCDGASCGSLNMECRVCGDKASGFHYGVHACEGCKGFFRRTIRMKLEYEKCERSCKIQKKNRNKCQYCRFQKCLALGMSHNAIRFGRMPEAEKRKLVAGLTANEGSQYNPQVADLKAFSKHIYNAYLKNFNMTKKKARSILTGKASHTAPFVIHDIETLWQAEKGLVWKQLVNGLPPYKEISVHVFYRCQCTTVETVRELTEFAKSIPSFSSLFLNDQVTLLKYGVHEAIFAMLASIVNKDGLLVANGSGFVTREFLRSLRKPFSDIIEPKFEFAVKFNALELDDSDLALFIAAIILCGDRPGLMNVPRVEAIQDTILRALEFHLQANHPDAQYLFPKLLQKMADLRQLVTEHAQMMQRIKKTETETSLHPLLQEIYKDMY
# Sequence of Bile acid receptor (Homo sapiens) (Q96RI1 whole entry, looked up): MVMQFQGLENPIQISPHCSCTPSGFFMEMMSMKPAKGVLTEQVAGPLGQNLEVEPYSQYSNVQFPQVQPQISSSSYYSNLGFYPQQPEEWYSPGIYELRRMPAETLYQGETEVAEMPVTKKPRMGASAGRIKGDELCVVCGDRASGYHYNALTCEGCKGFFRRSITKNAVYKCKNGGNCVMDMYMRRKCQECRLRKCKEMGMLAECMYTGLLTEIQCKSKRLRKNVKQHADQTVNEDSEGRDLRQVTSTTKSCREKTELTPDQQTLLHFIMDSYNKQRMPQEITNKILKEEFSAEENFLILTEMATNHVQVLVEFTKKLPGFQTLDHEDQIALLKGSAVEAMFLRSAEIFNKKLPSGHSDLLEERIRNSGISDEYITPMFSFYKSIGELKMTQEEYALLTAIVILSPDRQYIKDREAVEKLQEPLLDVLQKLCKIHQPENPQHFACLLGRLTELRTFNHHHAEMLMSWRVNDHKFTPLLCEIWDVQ
# Sequence of DNA dC->dU-editing enzyme APOBEC-3G (Homo sapiens) (Q9HC16 whole entry, looked up): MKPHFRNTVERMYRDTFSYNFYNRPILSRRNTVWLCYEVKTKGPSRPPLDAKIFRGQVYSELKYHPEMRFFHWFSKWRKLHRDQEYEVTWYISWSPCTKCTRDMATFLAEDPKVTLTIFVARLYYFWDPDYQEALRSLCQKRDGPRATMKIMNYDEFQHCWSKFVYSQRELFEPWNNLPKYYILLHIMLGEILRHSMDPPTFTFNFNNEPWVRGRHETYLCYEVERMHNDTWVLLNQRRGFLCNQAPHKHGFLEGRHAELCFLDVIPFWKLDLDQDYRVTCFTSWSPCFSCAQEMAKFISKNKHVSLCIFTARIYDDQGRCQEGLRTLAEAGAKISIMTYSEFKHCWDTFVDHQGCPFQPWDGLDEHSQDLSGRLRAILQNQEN
smiles,measurement,setting,value
CC[C@H]1CN2CCc3cc(OC)c(OC)cc3[C@@H]2C[C@@H]1C[C@H]1NCCc2cc(OC)c(OC)cc21,Potency,[1],0.282 µM (active)
COCC(=O)N(c1c(C)cccc1C)C(C)C(=O)OC (configuration not stated),Potency,[2],inactive
same,Potency,[3],inactive
same,Potency,[4],inactive
same,outcome,[5],inactive
ClC1=C(Cl)C2(Cl)C(CBr)CC1(Cl)C2(Cl)Cl (configuration not stated),Potency,[2],inactive
CC(C)NCC(O)c1ccc(N)c(C#N)c1 (configuration not stated),Potency,[2],inactive
CN1C(=O)[C@@H](NC(=O)c2cc3ccccc3[nH]2)N=C(c2ccccc2)c2ccccc21,Potency,[2],inactive
CCN(Cc1ccc(Cl)nc1)/C(=C/[N+](=O)[O-])NC,Potency,[2],inactive
Oc1ccc2[nH]cc(CCCCN3CC=C(c4ccccc4)CC3)c2c1,outcome,[6],inactive
CCC1(CC)C(=O)NC(=O)NC1=O,Potency,[2],inactive
CC[n+]1c(-c2ccccc2)c2cc(N)ccc2c2ccc(N)cc21,Potency,[2],39.8 µM (active)
same,outcome,[5],inactive
CN1C[C@@H](NS(=O)(=O)N(C)C)C[C@@H]2c3cccc4c3c(cn4C)C[C@H]21,Potency,[2],inactive
C[C@H]1C(=O)O[C@@H]2CCN3CC=C(COC(=O)[C@](C)(O)[C@]1(C)O)[C@H]23,Potency,[2],inactive
same,Potency,[3],inactive
same,Potency,[4],inactive
same,activation,[7],8.93%
same,Potency,[8],inactive
same,outcome,[5],inactive
Oc1c(Br)cc(Br)cc1Br,Potency,[2],inactive
same,Potency,[3],inactive
same,outcome,[5],inactive
CCS(=O)(=O)C(C)(C)S(=O)(=O)CC,Potency,[2],inactive
OC(c1ccccc1)(c1ccccc1)C1CCNCC1,Potency,[2],inactive
CCOC(=O)NC(O)C(Cl)(Cl)Cl (configuration not stated),Potency,[2],inactive
CNC(=O)Oc1cccc2ccccc12,Potency,[2],inactive
same,Potency,[3],inactive
same,Potency,[4],inactive
same,outcome,[5],inactive
CN1CCc2cc(Cl)c(O)cc2[C@H]2c3ccccc3CC[C@@H]21,Potency,[2],inactive
C[C@]12Cc3nonc3C[C@@H]1CC[C@@H]1[C@@H]2CC[C@@]2(C)[C@H]1CC[C@]2(C)O,Potency,[2],inactive
CN(C)C(=S)SSC(=S)N(C)C,Potency,[2],inactive
same,Potency,[3],inactive
same,activation,[7],0.667% and -2.28%
same,Potency,[8],inactive
same,outcome,[5],inactive
COC(=O)C1=C(C)NC(C)=C(C(=O)OC)C1c1ccccc1[N+](=O)[O-],Potency,[2],inactive
same,Potency,[1],11.2 µM (active)
same,Potency,[8],31.6 µM (active)
C=CCOC(Cn1ccnc1)c1ccc(Cl)cc1Cl (configuration not stated),Potency,[2],inactive
same,activation,[7],-7.13% and -8.27%
same,Potency,[8],inactive
same,outcome,[5],inactive
NC(N)=NC(=O)c1nc(Cl)c(N)nc1N,Potency,[3],inactive
CCN(CC)C(C)C(=O)c1ccccc1 (configuration not stated),Potency,[2],inactive
CCCCCCCCCCCC[N+](C)(C)CCOc1ccccc1,Potency,[2],79.4 µM (active)
same,Potency,[3],12.6 µM [inconclusive] (active)
same,outcome,[5],inactive
c1cc2c(c(N3CCNCC3)c1)OCCO2,Potency,[2],inactive
CC(C)C(Br)C(=O)NC(N)=O (configuration not stated),Potency,[2],inactive
CCN(CC)CCOC(=O)C(C)(c1ccccc1)c1ccccc1,Potency,[2],inactive
COP(=O)(OC)OC=C(Cl)Cl,Potency,[2],inactive
same,Potency,[3],inactive
same,outcome,[5],inactive
C[C@H](N)[C@H](O)c1ccc(O)c(O)c1,Potency,[2],inactive
COP(=O)(OC)C(O)C(Cl)(Cl)Cl (configuration not stated),Potency,[2],inactive
same,activation,[7],3.67%
same,outcome,[5],inactive
O=c1n(Cl)c(=O)n(Cl)c(=O)n1Cl,Potency,[2],inactive
same,Potency,[3],inactive
same,activation,[7],0.274%
same,Potency,[8],inactive
same,outcome,[5],inactive
NCc1cccnc1,Potency,[2],inactive
C[C@@H]1C[C@@H]([C@H](O)CC2CC(=O)NC(=O)C2)C(=O)[C@@H](C)C1,outcome,[6],inactive
same,Potency,[4],inactive
same,outcome,[5],inactive
CN1[C@@H]2CC[C@H]1CC(OC(=O)c1cc(Cl)cc(Cl)c1)C2 (some centres not stated),outcome,[6],inactive
CCCCCCCCCCCCCCCC[n+]1ccccc1,Potency,[2],20 µM (active)
same,outcome,[5],inactive
O=C1NCN(c2ccccc2)C12CCN(CCCOc1ccc(F)cc1)CC2,Potency,[2],inactive
same,outcome,[6],inactive
COc1ccc(CN2CCNCC2)c(OC)c1OC,Potency,[2],inactive
CCNc1nc(Cl)nc(NCC)n1,Potency,[2],inactive
same,Potency,[4],inactive
same,activation,[7],3.33%
same,Potency,[8],inactive
Cc1ccc(N=CN(C)C=Nc2ccc(C)cc2C)c(C)c1,Potency,[2],inactive
same,activation,[7],6.83%
same,Potency,[8],inactive
N#Cc1nn(-c2c(Cl)cc(C(F)(F)F)cc2Cl)c(N)c1S(=O)C(F)(F)F (configuration not stated),Potency,[2],inactive
same,activation,[7],-6.58%
O=C(NC(=O)c1c(F)cccc1F)Nc1cc(Cl)c(OC(F)(F)C(F)C(F)(F)F)cc1Cl (configuration not stated),Potency,[3],inactive
same,Potency,[4],inactive
Oc1ccc(Cl)cc1Cc1cc(Cl)ccc1O,Potency,[3],44.7 µM [inconclusive] (active)
same,Potency,[4],7.94 µM (active)

# — PubChem BioAssay (NCATS)
